From PubChem
tim10-1 inh – growth inhibitors of tim10-1 mutant yeast | S. cerevisiae tim10-1 ts strain growth, BacTiter-Glo, 24 h | 330,000 tested, 2.2% active | AID 463190 | inhibition, % at 20 µM;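 active means inhibition of at least 40%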;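 further: mutant grown at 25 °C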
tim23-1 inh – growth inhibitors of tim23-1 mutant yeast; S. cerevisiae tim23-1 growth, BacTiter-Glo luminescence, 24 h; inhibition, % at 20 µM; 330,000 tested, 1.3% active; AID 463212;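 active means growth inhibition of the mutant yeast at or above 50%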;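 further: temperature-sensitive mutant grown at 25 °C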
PfHsp90 set2 – reduces growth (ATP signal) of yeast expressing P. falciparum Hsp90; 310,000 tested, 0.32% active; inhibition, % at 9.4 µM; S. cerevisiae expressing PfHsp90, BacTiter-Glo ATP, 48 h; yeast lacking PDR1 and PDR3 efflux regulators;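 active means every replicate shows inhibition above about 80%, whatever the replicate mean, limit read from the data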
TIM10 inh – inhibits growth of TIM10 yeast strain | S. cerevisiae TIM10 strain growth, BacTiter-Glo luminescence, 24 h | inhibition, % at 10 µM | 330,000 tested, 1.4% active;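 active means inhibition of 40% or more at the single tested concentration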;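 further: wild-type TIM10 isogenic control strain grown at permissive 25 °C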
NLRP3 yeast inh – inhibitors of NALP3 inflammasome in yeast. inhibition, % at 10 µM. Yeast reconstituted NLRP3/ASC/caspase-1, beta-gal luminescence, 24 h. AID 2825. 330,000 tested, 0.39% active;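 active means inhibition of 50% or more; inactive means inhibition below 50%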
NALP1 inh – NALP1 inhibition | S. cerevisiae NALP1/ASC/caspase-1 growth, X-gal OD620, 72 h | inhibition, % at 10 µM | 280,000 tested, 0.61% active; in the data active means inhibition mostly above about 24%, no sharp cut-off; inactive means mostly below about 32%
tim10-1 confirm – tim10-1 yeast growth inhibition, confirmed. S. cerevisiae tim10-1 ts strain growth, BacTiter-Glo, 24 h. inhibition, % at 20 µM. AID 463213. 7,400 tested, 56% active. shares compounds with tim10-1 inh;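 active means inhibition of yeast growth at or above a set limit in either of two repeat tests at 20 µM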;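 further: tim10-1 mutant grown at permissive 25 °C to find synthetic lethal compounds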
A number is an active result. This is a sample that favours compounds with a hit; in the whole collection about 4.2% have one here.

Results for O=C(Nc1nnc(Cc2ccccc2)s1)c1cccs1 ?
tim10-1 inh: inactive; tim23-1 inh: inactive; PfHsp90 set2: inactive; TIM10 inh: inactive; NLRP3 yeast inh: inactive; NALP1 inh: inactive

How did CCn1c(-c2cc(-c3ccc(C)c(C)c3)nc3ccccc23)n[nH]c1=S do in these assays?
tim10-1 inh: 47; tim23-1 inh: inactive; TIM10 inh: inactive; NLRP3 yeast inh: inactive; NALP1 inh: inactive; tim10-1 confirm: 34

Results for O=C(O)CN(Cc1ccccc1)S(=O)(=O)c1ccc2c(c1)OCCO2 ?
tim10-1 inh: inactive; tim23-1 inh: inactive; PfHsp90 set2: inactive; TIM10 inh: inactive; NLRP3 yeast inh: inactive; NALP1 inh: inactive

What do the screens show for `CC(C)(C)OC(=O)N1CCN(C(=O)c2[nH]cnc2C(=O)Nc2cccc(Cl)c2)CC1`?
tim10-1 inh: inactive; tim23-1 inh: inactive; PfHsp90 set2: inactive; TIM10 inh: inactive; NLRP3 yeast inh: inactive

How did CSc1nc2c(c(-c3ccccc3)c1C#N)CCC2 do in these assays?
tim10-1 inh: 48; tim23-1 inh: inactive; PfHsp90 set2: inactive; TIM10 inh: inactive; NLRP3 yeast inh: inactive; tim10-1 confirm: 32

Results for O=C(C=Cc1ccccc1)c1c[nH]c2ccccc2c1=O ?
PfHsp90 set2: inactive

What do the screens show for `CN(C(=O)c1cccc(NC(=O)Cc2ccc(NC(=O)C3CCN(S(=O)(=O)c4cccc([N+](=O)[O-])c4)CC3)cc2)c1)C1CC1`?
PfHsp90 set2: inactive

How did Cc1ccccc1NC1=NC(=S)N(c2ccccc2)C12CCOC(C)(C)C2 (stereo not given) do in these assays?
tim10-1 inh: inactive; tim23-1 inh: inactive; PfHsp90 set2: inactive; TIM10 inh: inactive; NLRP3 yeast inh: inactive; NALP1 inh: inactive

How did O=C1S/C(=C/c2ccc(N3CCOCC3)o2)C(=O)N1Cc1c(F)cccc1Cl do in these assays?
tim10-1 inh: 58.7; tim23-1 inh: inactive; PfHsp90 set2: 95.1; TIM10 inh: inactive; NLRP3 yeast inh: inactive; NALP1 inh: inactive; tim10-1 confirm: 58.2

Results for COC(=O)c1c(NC(=O)CN2CCC3(O)CCCCC3C2c2ccccc2OC)sc(C)c1C (stereo not given) ?
tim10-1 inh: 40; tim23-1 inh: inactive; PfHsp90 set2: inactive; TIM10 inh: inactive; NLRP3 yeast inh: inactive; NALP1 inh: inactive; tim10-1 confirm: inactive

How did c1ccc(CNc2nc(NCc3ccccc3)c3ccccc3n2)cc1 do in these assays?
tim10-1 inh: 62; tim23-1 inh: inactive; PfHsp90 set2: inactive; TIM10 inh: inactive; NLRP3 yeast inh: inactive; NALP1 inh: inactive; tim10-1 confirm: inactive

What do the screens show for `Nn1c(SCc2ccccn2)nncc1=O`?
tim10-1 inh: inactive; tim23-1 inh: inactive; PfHsp90 set2: inactive; TIM10 inh: inactive; NLRP3 yeast inh: inactive; NALP1 inh: inactive

What do the screens show for `COc1ccc(C(=O)CSc2nnc(CNc3ccc(C)cc3C)n2Cc2ccco2)cc1`?
tim10-1 inh: 40; tim23-1 inh: inactive; PfHsp90 set2: inactive; TIM10 inh: inactive; NLRP3 yeast inh: inactive; NALP1 inh: inactive; tim10-1 confirm: inactive

How did COc1cc(C(=O)N2CCN(c3ccccc3)CC2)c2ccccc2n1 do in these assays?
PfHsp90 set2: inactive

How did O=C(CP(=O)(c1ccccc1)c1ccccc1)N/N=C/c1cc(Br)cc(Br)c1O do in these assays?
tim10-1 inh: inactive; tim23-1 inh: inactive; PfHsp90 set2: inactive; TIM10 inh: inactive; NLRP3 yeast inh: inactive; NALP1 inh: inactive

How did COc1cc(C2Nc3cccc4cccc(c34)N2)ccc1OC(C)=O do in these assays?
tim10-1 inh: 41; tim23-1 inh: inactive; PfHsp90 set2: inactive; TIM10 inh: inactive; NLRP3 yeast inh: inactive; NALP1 inh: inactive; tim10-1 confirm: 39

Results for COc1cc(/C=C2\SC(=S)NC2=O)ccc1OS(=O)(=O)c1ccccc1 ?
tim10-1 inh: 43; tim23-1 inh: inactive; TIM10 inh: inactive; NLRP3 yeast inh: inactive; NALP1 inh: inactive; tim10-1 confirm: 33

What do the screens show for `S=C(Nc1ccccc1Cl)N(Cc1ccccc1)Cc1ccccn1`?
tim10-1 inh: 47; tim23-1 inh: inactive; PfHsp90 set2: inactive; TIM10 inh: inactive; NLRP3 yeast inh: inactive; NALP1 inh: inactive; tim10-1 confirm: inactive

What do the screens show for `CC(C)Oc1ccc(CNC(=S)N/N=C/c2ccc([N+](=O)[O-])cc2)cc1`?
tim10-1 inh: 43; tim23-1 inh: inactive; PfHsp90 set2: inactive; TIM10 inh: inactive; NLRP3 yeast inh: inactive; NALP1 inh: inactive; tim10-1 confirm: inactive

Results for Cc1ccc(-c2cnn(-c3ccccc3)c2N)cc1 ?
tim10-1 inh: inactive; tim23-1 inh: inactive; PfHsp90 set2: inactive; TIM10 inh: inactive; NLRP3 yeast inh: inactive; NALP1 inh: inactive

How did COc1ccc(-n2ccnc2CN2CCCC(CO)(Cc3cccc(OC)c3)C2)cc1 (stereo not given) do in these assays?
tim10-1 inh: 41.0; tim23-1 inh: inactive; PfHsp90 set2: inactive; TIM10 inh: inactive; NLRP3 yeast inh: inactive; NALP1 inh: inactive; tim10-1 confirm: inactive

Results for Cc1nc(NC(=O)CSc2cc(C)c3ccccc3n2)c(Cl)cc1Cl ?
tim10-1 inh: 41; tim23-1 inh: inactive; PfHsp90 set2: inactive; TIM10 inh: inactive; NLRP3 yeast inh: inactive; NALP1 inh: inactive; tim10-1 confirm: inactive

How did S=C(Nc1cccc(Cl)c1)NC1CCCCC1 do in these assays?
tim10-1 inh: inactive; tim23-1 inh: inactive; PfHsp90 set2: inactive; TIM10 inh: inactive; NLRP3 yeast inh: inactive; NALP1 inh: inactive

How did O=C(Nc1ccccc1Cl)C1CCCN(c2ncnc3c2nc2n3CCCCC2)C1 (stereo not given) do in these assays?
tim10-1 inh: 54; tim23-1 inh: inactive; PfHsp90 set2: inactive; TIM10 inh: inactive; NLRP3 yeast inh: inactive; NALP1 inh: inactive; tim10-1 confirm: inactive

What do the screens show for `COc1ccccc1-c1ccc(/C=C2\C=CC(=O)O2)o1`?
tim10-1 inh: 48; tim23-1 inh: inactive; PfHsp90 set2: inactive; TIM10 inh: inactive; NLRP3 yeast inh: inactive; NALP1 inh: inactive; tim10-1 confirm: 36

What do the screens show for `O=C(c1cc(C(=O)c2ccco2)cc(C(=O)c2ccco2)c1)c1ccco1`?
tim10-1 inh: inactive; tim23-1 inh: inactive; PfHsp90 set2: inactive; TIM10 inh: inactive; NLRP3 yeast inh: inactive; NALP1 inh: inactive

What do the screens show for `CCN(CC)CCN(C(=O)c1cc2ccccc2cc1OC)c1nc2ccc(F)cc2s1`?
tim10-1 inh: 57; tim23-1 inh: inactive; PfHsp90 set2: inactive; TIM10 inh: inactive; NLRP3 yeast inh: inactive; NALP1 inh: inactive; tim10-1 confirm: inactive

What do the screens show for `O=S(=O)(c1ccc(Cl)cc1)N1CCCC(C(F)(F)F)C1` (stereo not given)?
tim10-1 inh: inactive; tim23-1 inh: inactive; PfHsp90 set2: inactive; TIM10 inh: inactive; NLRP3 yeast inh: inactive; NALP1 inh: inactive

How did CCCCNC(=S)N1CCn2cccc2C1c1ccc(F)cc1 (stereo not given) do in these assays?
tim10-1 inh: 43.7; tim23-1 inh: inactive; PfHsp90 set2: inactive; TIM10 inh: inactive; NLRP3 yeast inh: inactive; NALP1 inh: inactive; tim10-1 confirm: inactive
